Measured values: PubChem BioAssay AID1835 (Johns Hopkins Ion Channel Center, 2009)
Out of some 2,400 compounds screened, about 750 (31%) were called active. Some of the results follow. Unmarked numbers belong to inactive results.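 How the source made its calls: active means median signal gain over dofetilide-blocked control wells reaching their mean plus 3 SD, so readout 1 at least 0; inactive means the rest.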

target: Voltage-gated inwardly rectifying potassium channel KCNH2 (Homo sapiens) (UniProt Q12809); assay: hERG protection against dofetilide inhibition, confirmation, cell-based, thallium flux, duplicate retest, dofetilide IC70 (AID 1835); details: hERG cell line, FluxOR thallium flux, dofetilide-blocked; at 10 µM; active compounds read high
Sequence (Q12809 whole entry, looked up): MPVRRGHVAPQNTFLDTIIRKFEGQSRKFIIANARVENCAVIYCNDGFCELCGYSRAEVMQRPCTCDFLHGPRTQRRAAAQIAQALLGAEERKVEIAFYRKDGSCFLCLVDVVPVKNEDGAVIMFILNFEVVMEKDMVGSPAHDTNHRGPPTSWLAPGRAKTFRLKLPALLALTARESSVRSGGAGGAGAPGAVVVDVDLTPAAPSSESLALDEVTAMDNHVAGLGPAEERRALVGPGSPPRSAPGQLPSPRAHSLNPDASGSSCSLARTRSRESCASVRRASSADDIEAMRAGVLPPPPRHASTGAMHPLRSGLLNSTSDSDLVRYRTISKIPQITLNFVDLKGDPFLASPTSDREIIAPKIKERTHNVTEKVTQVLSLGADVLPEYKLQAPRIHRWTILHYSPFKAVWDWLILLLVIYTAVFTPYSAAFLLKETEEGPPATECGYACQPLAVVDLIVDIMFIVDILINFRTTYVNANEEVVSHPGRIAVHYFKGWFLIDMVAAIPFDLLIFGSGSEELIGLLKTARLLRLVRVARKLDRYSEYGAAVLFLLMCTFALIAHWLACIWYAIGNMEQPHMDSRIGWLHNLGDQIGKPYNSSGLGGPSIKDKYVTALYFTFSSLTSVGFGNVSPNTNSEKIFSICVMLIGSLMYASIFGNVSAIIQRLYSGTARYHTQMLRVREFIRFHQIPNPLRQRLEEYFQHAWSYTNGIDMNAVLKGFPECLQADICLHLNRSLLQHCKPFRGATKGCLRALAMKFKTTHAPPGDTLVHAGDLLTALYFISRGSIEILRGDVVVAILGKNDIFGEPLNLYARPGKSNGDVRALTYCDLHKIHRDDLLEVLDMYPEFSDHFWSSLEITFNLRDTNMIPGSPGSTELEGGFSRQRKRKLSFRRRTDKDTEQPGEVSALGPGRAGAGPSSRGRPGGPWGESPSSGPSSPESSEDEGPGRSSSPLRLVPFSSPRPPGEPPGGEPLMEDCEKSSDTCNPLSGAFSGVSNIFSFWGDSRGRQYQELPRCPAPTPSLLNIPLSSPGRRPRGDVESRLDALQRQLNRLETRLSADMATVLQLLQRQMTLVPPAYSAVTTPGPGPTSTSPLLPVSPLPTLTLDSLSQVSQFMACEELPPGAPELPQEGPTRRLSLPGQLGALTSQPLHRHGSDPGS

SMILES	activity increase over dofetilide control, less the hit threshold
Cc1[nH]c(=S)c(C#N)c(C)c1Cc1ccc(Cl)cc1Cl	-12%
O=C(COc1ccc2ccccc2c1Br)Nc1cccnc1	31% (active)
N#Cc1c(NC(=O)c2cc(-n3cnnc3)ccc2Cl)sc2c1CCCC2	5% (active)
Cc1ccc(NC(=S)NC(=O)c2ccc(-c3ccccc3)cc2)cc1	-2%
Cn1c(NNC(=O)C(c2ccccc2)c2ccccc2)cc(=O)n(C)c1=O	7% (active)
Cc1cc(-c2cccnc2)c(C#N)c(SCc2cccc(F)c2)n1	-15%
C/C(CCC12CC3CC(CC(C3)C1)C2)=N\NC(N)=S	0%
S=c1nc(Cc2ccccc2)[nH]c2ccccc12	78% (active)
Nc1cccc(Oc2cnccn2)c1	-5%
COCCn1c(=S)[nH]c2sc3c(c2c1=O)CCCC3	28% (active)
Cc1ccc(CN2CCN(/N=C/c3ccc(O)c(O)c3)CC2)cc1	7% (active)
CCc1ccc2[nH]c(O)c(N=Nc3nc(-c4ccccc4)cs3)c2c1	-8%
Cc1nn(-c2ccc(Cl)cc2)c2sc(C(=O)c3c(N)n(C)c(=O)n(C)c3=O)cc12	67% (active)
Cc1cccc(NC(=O)COc2coc(CN3CCN(c4ccccc4)CC3)cc2=O)c1	-18%
Cc1ccc(C)c(N2CCN(S(=O)(=O)c3ccc(-c4ccc(=O)[nH]n4)o3)CC2)c1	-11%
CN1C(=O)/C(=N\OC(=O)c2cccc3ccccc23)c2ccccc21	15% (active)
O=C(COc1ccc(C(=O)c2ccccc2)cc1)Nc1cccnc1	4% (active)
O=C(COc1ccc(Br)cc1Cl)NC(=S)N1CCc2ccccc21	-4%
C=CCNc1sc(C(=O)C(C)(C)C)c(N)c1C#N	-14%
O=C(N/N=C/c1cc([N+](=O)[O-])ccc1O)c1ccc(COc2ccc3c(c2)CCC3)o1	-10%
CCC1(c2ccccc2)NC(=S)N(c2ccc(C)c(C)c2)N1 (stereo not given)	86% (active)
C=CCn1c(SCC(N)=O)nc2scc(-c3ccc(C)o3)c2c1=O	-19%
C=CCNC(=O)COc1ccc(Oc2ccccc2)cc1	-6%
O=C(CNC(=O)c1ccccc1)NCc1ccc(Cl)cc1	-8%
Cc1cc(C)cc(-n2ncc3c2CCCC3NC(=O)c2csnn2)c1 (stereo not given)	58% (active)

SMILES	activity increase over dofetilide control, less the hit threshold
CCCCNC1=CC(=O)C(=O)c2ccccc21	-9%
CCCn1c(SC(C)C(=O)N2CCOCC2)nc2ccc(Br)cc2c1=O (stereo not given)	-11%
Cc1ccc(N=Cc2cc(Cl)cc(Cl)c2O)nc1	3% (active)
CC1=CCC[C@@H]2[C@@](C)(CC/C(C)=C/C(=O)O)[C@H](C)CC[C@@]12C	84% (active)
CCCn1nnnc1SCC(=O)Nc1nnc(CC)s1	-6%
Cc1occc1C(=O)Nc1cccc([N+](=O)[O-])c1	-20%
CN(C1=C(NC(=O)c2ccccc2)C(=O)c2ccccc2C1=O)C1CCS(=O)(=O)C1 (stereo not given)	-4%
O=C1C(c2ccccc2)C(c2ccccc2)NC(c2ccccc2)C1c1ccccc1 (stereo not given)	-17%
O=c1cc(-c2c(F)c(F)c(F)c(F)c2F)oc2ccccc12	2% (active)
Cc1cc(C)nc(NS(=O)(=O)c2ccc(NC(=O)Cc3ccccc3)cc2)n1	-5%
CCOC(=O)c1sc(NC(=O)c2ccccc2C(=O)O)c(C(=O)OCC)c1C	-4%
CN(NC1OC(=O)c2ccccc21)c1ccccc1[N+](=O)[O-] (stereo not given)	-4%
CON/C=N/C(=S)Nc1ncc(C(F)(F)F)cc1Cl	65% (active)
Cc1[nH]c(-c2ccccn2)nc(=S)c1Cl	61% (active)
COCCNC(=O)CN(C(=O)c1ccc(N2CCCC2)nc1)c1ccccc1	-15%
COc1cccc2sc(Nc3nc(-c4ccccn4)cs3)nc12	-19%
Cc1ccc(S(=O)(=O)Nc2c(C)[nH]c(=O)[nH]c2=O)cc1C	-13%
O=c1ccn(CCCBr)c(=O)[nH]1	-8%
O=S(=O)(Nc1ccc(Cc2ccncc2)cc1)c1ccc(Cl)c(Cl)c1	-6%
COc1ccc(C(=O)N(CN2CCCC2=O)c2ccc(C)cc2)cc1	-1%
O=C(O)CCCNC(=O)c1nn(Cc2ccccc2)c(=O)c2ccccc12	3% (active)
O=C(Nc1cccnc1)c1ccc(COc2ccccc2Br)o1	-3%
CCCNC(=O)CN1C(=O)NC(Cc2c[nH]c3ccccc23)C1=O (stereo not given)	-22%
CN(C)/C=C/C(=O)c1ccc(Cl)cc1Cl	-11%
Oc1c(Cl)cc(Cl)cc1Sc1cc(Cl)cc(Cl)c1O	76% (active)
